mHTT CaM bind: mutant huntingtin-calmodulin interaction inhibitors – biochemical, AlphaScreen, primary screen. P42858. AlphaScreen His-mHTT/GST-CaM binding, luminescence. inhibition, % at 15 µM. 190,000 tested, 3.6% active. AID 1671202, 2021;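 note: 0% = both proteins with DMSO and 100% = one protein alone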
Pf apPOL inh: Pf-apPOL inhibitors, biochemical, fluorescence. Plasmodium falciparum apicoplast DNA polymerase (apPOL). Recombinant Pf-apPOL, molecular beacon fluorescence, 1.5 h. inhibition, % at 10 µM. 210,000 tested, 0.25% active
Starred values were filed as active, the others as inactive. This is a sample that favours compounds with a hit; in the whole collection about 3.6% have one here. Cut-off read from the data, not from the text of the source: active = inhibition above about 50%; inactive = the rest.

How did CC(=NNc1nnc(-c2ccccc2)c(-c2ccccc2)n1)c1ccco1 do in these assays?
Pf apPOL inh: -3

How did CC(=O)c1c(C(C)=O)c(C)n(-c2cc(Br)ccc2O)c1C do in these assays?
mHTT CaM bind: 24; Pf apPOL inh: -1

How did COc1cc(OC)c(-c2nc(-c3ccsc3)c(-c3ccccc3)[nH]2)cc1OC do in these assays?
mHTT CaM bind: 68*; Pf apPOL inh: -1

What do the screens show for `COc1ccc(N2CC(c3nnc(NC(=O)COc4ccc(F)cc4)o3)CC2=O)cc1` (stereo not given)?
mHTT CaM bind: 19; Pf apPOL inh: 2

How did CCN(CC)c1ccc(NC(=O)CCS(=O)(=O)c2cccc3nsnc23)c(C)c1 do in these assays?
mHTT CaM bind: 17; Pf apPOL inh: -2

How did COCCNC(=O)C1(C)CCC(=O)N1Cc1ccccc1C (stereo not given) do in these assays?
mHTT CaM bind: -2; Pf apPOL inh: 4

How did CC(C)(C)CC(C)(C)c1ccc(OCC(O)C[N+](C)(C)C)cc1 (stereo not given) do in these assays?
mHTT CaM bind: 28; Pf apPOL inh: -1

Results for O=C(CN1CCC2(CC1)N=C(c1cccc(Cl)c1)C(=O)N2)Nc1ccc2c(c1)OCO2 ?
mHTT CaM bind: 53*; Pf apPOL inh: -1

How did Cc1cc(C)nc(NC(c2ccco2)c2ccc3cccnc3c2O)n1 (stereo not given) do in these assays?
mHTT CaM bind: 100*; Pf apPOL inh: -3

What do the screens show for `CCOC(=O)Cc1nc(-c2ccccn2)n[nH]1`?
mHTT CaM bind: 98*; Pf apPOL inh: -6

Results for CCOc1ccccc1C1CC(c2ccc(Cl)c(Cl)c2)Nc2nc(N)nn21 (stereo not given) ?
mHTT CaM bind: 100*; Pf apPOL inh: -3

How did O=C(NCCc1cccnc1)C1CCCN(c2cnn(Cc3ccccc3)c(=O)c2)C1 (stereo not given) do in these assays?
mHTT CaM bind: 5; Pf apPOL inh: -1

How did Cc1ccc(N=Cc2c(C)c(Cl)c(C)c([N+](=O)[O-])c2O)c(O)c1 do in these assays?
mHTT CaM bind: 8; Pf apPOL inh: 2

How did CS(=O)(=O)N1CCCc2ccc(NC(=O)C(=O)NCc3ccc4c(c3)OCO4)cc21 do in these assays?
mHTT CaM bind: -8; Pf apPOL inh: -7

Results for COc1ccc(Cl)c2c1NC(c1ccc(F)cc1)C1CC=CC21 (stereo not given) ?
mHTT CaM bind: 50*; Pf apPOL inh: 6

What do the screens show for `CCCCNC(=O)C1CC(=O)N(CCc2c[nH]c3ccc(Cl)cc23)C1` (stereo not given)?
mHTT CaM bind: 3; Pf apPOL inh: -4

What do the screens show for `CCCNC(=O)N1CCN(Cc2nc3cccnc3n2-c2cccc(C)c2)CC1`?
mHTT CaM bind: -1; Pf apPOL inh: 0

Results for COc1nccnc1NC1CCN(C(=O)Cc2cccnc2)CC1 ?
mHTT CaM bind: 0; Pf apPOL inh: -5

What do the screens show for `O=C(NCc1ccco1)N1CCc2nc3cc(-c4ccccc4Cl)[nH]n3c(=O)c2C1`?
mHTT CaM bind: 68*; Pf apPOL inh: 27

What do the screens show for `Cc1ccc(S(=O)(=O)N(CC(=O)NC2CC2)c2cccc(Cl)c2C)cc1`?
mHTT CaM bind: 1; Pf apPOL inh: -11

What do the screens show for `CCN1CCC2(CC1)N=C(c1ccccc1)CC(c1cc(Cl)ccc1O)N2` (stereo not given)?
mHTT CaM bind: 47; Pf apPOL inh: -1

What do the screens show for `COc1ccc(C(=O)CN2CCN(c3ccccn3)CC2)cc1OC`?
mHTT CaM bind: -4; Pf apPOL inh: 0

How did Cc1ccc(N=Cc2cc([N+](=O)[O-])ccc2O)c(Br)c1 do in these assays?
mHTT CaM bind: 4; Pf apPOL inh: -3

Results for COc1ccc(-c2csc(Nc3ccc(N)cc3)n2)cc1 ?
mHTT CaM bind: 88*; Pf apPOL inh: -2

How did Cc1ccc(C2=CC(c3cn(-c4ccccc4)nc3-c3ccccc3)N3C(=O)CSC3=N2)cc1 (stereo not given) do in these assays?
Pf apPOL inh: -1

How did Cc1cccc(N2CCN(C(=O)c3ccc(-n4ccc(C)n4)nc3)CC2)c1 do in these assays?
mHTT CaM bind: 4; Pf apPOL inh: -2

How did O=C(NCC1CCCO1)C1COC2(CCCCC2)N1C(=O)c1ccc(F)cc1F (stereo not given) do in these assays?
mHTT CaM bind: 0; Pf apPOL inh: 4

What do the screens show for `O=C(Nc1cccc(O)c1)c1cc(S(=O)(=O)N2CCCCCC2)ccc1Cl`?
mHTT CaM bind: -12; Pf apPOL inh: 4

What do the screens show for `COc1cc(C2C(C(=O)Nc3ccc(C)cc3C)=C(C)Nc3nnnn32)ccc1OC(F)F` (stereo not given)?
mHTT CaM bind: 2; Pf apPOL inh: 6

Results for COCCN=C1Nc2ccccc2NC12CCCN(C(=O)c1n[nH]c3ccccc13)C2 (stereo not given) ?
mHTT CaM bind: 76*; Pf apPOL inh: -7

Results for O=C(Cn1nc(N2CCCCCC2)c2ccccc2c1=O)NCc1ccccc1 ?
mHTT CaM bind: -8; Pf apPOL inh: 4

What do the screens show for `COCCN=C1Nc2ccccc2NC12CCCN(C(=O)CCc1c[nH]c3ccccc13)C2` (stereo not given)?
mHTT CaM bind: 71*; Pf apPOL inh: -3

Results for COCCN1C(=O)c2ccccc2C(C(=O)N(C)C2CCCCC2)C1c1ccc(F)cc1 (stereo not given) ?
mHTT CaM bind: 5; Pf apPOL inh: 1

What do the screens show for `CC(C)(C)c1ccc(OCC(O)CN)cc1` (stereo not given)?
mHTT CaM bind: -2; Pf apPOL inh: -10

What do the screens show for `O=C(CCc1ccccc1)NC(c1cccs1)c1cc(Cl)c2cccnc2c1O` (stereo not given)?
mHTT CaM bind: 31; Pf apPOL inh: -4

How did O=C1Nc2cc(C(=O)N3CCN(c4cccc(Cl)c4)CC3)ccc2N2CCCCC12 (stereo not given) do in these assays?
mHTT CaM bind: 93*; Pf apPOL inh: 2

Results for O=c1/c(=C/c2ccccc2)sc2nc(-c3cccs3)nn12 ?
mHTT CaM bind: 4; Pf apPOL inh: -12

Results for COc1ccc(C2C(C(=O)Nc3ccc(C(F)(F)F)cc3)c3ccccc3C(=O)N2C)cc1 (stereo not given) ?
mHTT CaM bind: 5; Pf apPOL inh: -2

Results for O=C(c1cn(-c2ccc(Cl)cc2)c(=O)c2ccccc12)N1CCN(c2ccccc2F)CC1 ?
mHTT CaM bind: -1; Pf apPOL inh: -2

How did COc1ccc(C)cc1NC(=O)CN(c1ccccc1)S(=O)(=O)c1ccc(C)cc1 do in these assays?
mHTT CaM bind: 10; Pf apPOL inh: -6

How did O=S(=O)(Nc1ccccn1)c1ccc(Cl)cc1 do in these assays?
mHTT CaM bind: -2; Pf apPOL inh: 0

How did Cc1ccc(C(Nc2ccccn2)c2ccc3cccnc3c2O)cc1 (stereo not given) do in these assays?
mHTT CaM bind: 99*; Pf apPOL inh: 3

How did N#Cc1c(-c2ccco2)c(C#N)c2[n+](c1N)C(CI)CS2 (stereo not given) do in these assays?
mHTT CaM bind: 5; Pf apPOL inh: 2

What do the screens show for `COc1ccc(CN2CCc3nc(N4CCCC4)ncc3C2)c(OC)c1`?
mHTT CaM bind: 99*; Pf apPOL inh: 1

What do the screens show for `CCC(C)NC(=O)c1cc2n(n1)C(C(F)(F)F)CC(c1ccc(Cl)c(Cl)c1)N2` (stereo not given)?
mHTT CaM bind: 3; Pf apPOL inh: 1

How did CCCCn1c(=N)n(CC(O)COc2ccc(Cl)cc2)c2ccccc21 (stereo not given) do in these assays?
mHTT CaM bind: 42; Pf apPOL inh: 2

How did COc1ccc(C(=O)Oc2cc(C)c3c(c2)OC(=Cc2cccnc2)C3=O)cc1 do in these assays?
mHTT CaM bind: 3; Pf apPOL inh: -3

What do the screens show for `COCCCNC(=O)C1CCCN(c2cnn(Cc3ccccc3)c(=O)c2)C1` (stereo not given)?
mHTT CaM bind: 1; Pf apPOL inh: -4

Screening data from PubChem BioAssay.
